Measles CPE – protection of cells from measles virus; protection (pct of control), % at 4 µM; Measles virus-infected cells, CPE protection, absorbance; AID 841; hit rate 1.5% among 140,000; in the data active = protection mostly above about 24%, no sharp cut-off; inactive = mostly below about 26%
HSV augment – increases HSV replication in cells. HSV replication augmentation in cells, fold increase. maximum fold increase. hit rate 0.005% among 220,000. AID 1956; in the data active = maximum fold increase above about 1.5; inconclusive = no clear call, values can overlap the other calls; tested in PC3 cells
Arbovirus inh – arbovirus infection inhibition; arbovirus infection cell-based antiviral screen; inhibition, % at 10 µM; hit rate 0.37% among 200,000; in the data active = inhibition above about 30%
ROMK mod – modulators of human ROMK potassium channel | P48048 | Tet-inducible ROMK, thallium flux fluorescence; actives lie on both sides | B-score at 10 µM | hit rate 2% among 130,000 | AID 1918;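 active = signal ratio slope over the read window, or its plate-corrected B-score, at least 3 SD from the plate mean, either direction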;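 also: B-score of the F/F0 ratio slope over 7 to 12 s after thallium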
Target sequence (P48048 whole entry, looked up): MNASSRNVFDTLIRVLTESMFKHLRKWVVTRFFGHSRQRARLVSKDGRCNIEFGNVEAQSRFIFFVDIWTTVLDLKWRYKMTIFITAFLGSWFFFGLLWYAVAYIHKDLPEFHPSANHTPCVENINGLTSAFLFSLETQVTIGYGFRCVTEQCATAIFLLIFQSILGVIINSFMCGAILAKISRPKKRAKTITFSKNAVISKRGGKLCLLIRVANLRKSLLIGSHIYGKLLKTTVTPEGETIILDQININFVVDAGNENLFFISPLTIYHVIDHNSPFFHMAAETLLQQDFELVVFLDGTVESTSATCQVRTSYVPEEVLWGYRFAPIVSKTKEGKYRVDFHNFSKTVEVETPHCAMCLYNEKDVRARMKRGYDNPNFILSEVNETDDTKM
KCC2 mod – modulators of human KCC2 chloride dependent transport; KCC2 cells, thallium flux FluoZin-2 fluorescence; B-score of Tl+ flux slope (higher = more flux/activation; lower = inhibition) at 10 µM; hit rate 2.2% among 190,000;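 active = thallium flux slope and its plate-corrected score both differing from the plate sample mean at a set confidence after two filtering rounds, in either direction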;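 also: slope of fluorescence scaled to starting intensity during 10 to 20 s after thallium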
KCC2 secondary – confirmation of human KCC2 transport modulators; shares compounds with KCC2 mod; HEK293-KCC2, thallium flux, FluoZin2 fluorescence; hits give high values; hit rate 15% among 3,700; normalised thallium flux (F/F0 slope) at 10 µM;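 active = thallium flux slope above the same plate's solvent-only control mean plus 3 SD; inconclusive = the two replicate wells disagree; inactive = no significant difference from solvent-only control wells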
KCC2 bumet counter – thallium flux persisting under bumetanide in KCC2 cells, counter-screen secondary assay | AID 1714 | normalized thallium flux at 10 µM | hit rate 49% among 3,700 | HEK293-KCC2 + bumetanide/ouabain, thallium flux FluoZin2; hits give high values | shares compounds with KCC2 mod;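 active = thallium entry rate above the same plate's blocked-transporter control wells by more than 3 SD; inconclusive = the two repeat wells disagree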;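 also: raw slope of fluorescence over initial fluorescence between 10 and 20 s after thallium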
KCC2 secondary2 – confirmation of human KCC2 transport modulators. shares compounds with KCC2 mod. HEK293-KCC2, thallium flux FluoZin2 fluorescence; actives lie on both sides; F/F0 rise rate, 10–20 s post-thallium. normalized thallium flux at 10 µM. hit rate 23% among 3,700;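 active = thallium flux slope more than 3 SD above or below the plate's solvent-only control mean, mostly below; inconclusive = the two repeat wells disagreed; inactive = no significant shift from solvent-only controls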
HEK counter1 – parental HEK flux effect, counter-screen; shares compounds with KCC2 mod; HEK293 parental cells, thallium flux FluoZin2, ouabain; baseline-ratio fluorescence slope, 10–20 s after thallium; thallium flux rate (normalised fluorescence) at 10 µM; hit rate 46% among 3,700;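 active = thallium flux rate significantly above the same plate's solvent-only control wells, beyond their mean plus 3 SD; inconclusive = the two replicate wells gave conflicting results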
KCC2 retest ouab – KCC2 (human) modulation, ouabain retest; shares compounds with KCC2 mod; HEK293-KCC2, thallium flux FluoZin2 fluorescence; bidirectional: low = inhibitor, high = activator; raw Tl+ flux slope (below DMSO = inhibition, above = activation) at 10 µM; hit rate 48% among 3,700; AID 1717;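 active = thallium flux slope beyond 3 SD from same-plate DMSO control mean in most replicates, usually higher, sometimes lower; inconclusive = repeat tests gave conflicting results; inactive = no significant difference from controls in most replicates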;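 also: slope of initial-normalized fluorescence between seconds 10 and 20 after thallium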
HEK counter2 – counter-screen for KCC2 modulators: effect in parental HEK293 cells; shares compounds with KCC2 mod; thallium flux FluoZin-2 fluorescence slope; thallium flux slope at 10 µM; hit rate 33% among 3,700;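 active = thallium flux slope above the same plate's solvent-control mean plus 3 SD in both duplicate wells; inconclusive = duplicate wells that disagreed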;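 also: run without ouabain in cells lacking the KCC2 cotransporter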
ROMK hit retest – human ROMK channel modulation, retest confirmation; normalized thallium flux (F/F0 slope) at 10 µM; shares compounds with ROMK mod; hit rate 54% among 3,000; ROMK thallium flux, fluorescence ratio; hits give low values;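 active = Flux at 10 µM at least 3 SD below or above vehicle control mean in one or both replicates; inconclusive = no clear call, values can overlap the other calls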
Numbers stand for hits. In the library only some 4% were active in any assay of this set; here they are far more common.

What do the screens show for `COc1ccccc1OP(=O)(Nc1cccnc1)Oc1ccccc1OC`?
Measles CPE: inactive; Arbovirus inh: inactive; KCC2 mod: inactive; ROMK hit retest: 0.062

What do the screens show for `CCC(=NCCOc1ccc(Cl)cc1)c1c(O)n(C)c(=O)n(C)c1=O`?
Measles CPE: inactive; Arbovirus inh: inactive; ROMK mod: -3.1; KCC2 mod: inactive; ROMK hit retest: 0.066

How did CSc1nnc(OC(=O)N(C)C)n1-c1ccc(Cl)cc1 do in these assays?
HSV augment: inactive; KCC2 mod: inactive

How did CCOC(=O)C1=C(N)Oc2cc(C)oc(=O)c2C12C(=O)N1c3c(cccc32)C(C)CC1(C)C (stereo not drawn) do in these assays?
Measles CPE: inactive; HSV augment: inactive; Arbovirus inh: inactive; ROMK mod: -4.8; KCC2 mod: inactive; ROMK hit retest: 0.06

Results for O=C1NC(=O)C2(Cc3c(nc4ccccn4c3=O)N3CCCCCC32)C(=O)N1Cc1ccccc1 (stereo not drawn) ?
Measles CPE: inactive; HSV augment: inactive; Arbovirus inh: inactive; ROMK mod: inactive; KCC2 mod: -3.95; KCC2 secondary: inactive; KCC2 bumet counter: inactive; KCC2 secondary2: inconclusive; HEK counter1: 0.00513; KCC2 retest ouab: 0.0163; HEK counter2: inactive

Results for CCN1C(=O)CC(c2cccnc2)=Nc2ccccc21 ?
HSV augment: inactive; Arbovirus inh: inactive; ROMK mod: inactive

What do the screens show for `C[C@@H]1O[C@@H](O[C@H]2C[C@@H](O)[C@]3(CO)[C@H]4[C@H](O)C[C@]5(C)[C@@H](C6COC(=O)C6)CC[C@]5(O)[C@@H]4CC[C@]3(O)C2)[C@H](O)[C@H](O)[C@H]1O` (stereo partly drawn)?
Measles CPE: inactive; HSV augment: inactive; Arbovirus inh: inactive; KCC2 mod: inactive; ROMK hit retest: 0.064

How did COc1ccc(-c2nn(CCC#N)cc2C(=O)Nc2ccccc2Br)cc1[N+](=O)[O-] do in these assays?
HSV augment: inactive; KCC2 mod: inactive

What do the screens show for `CCOC(=O)C(O)(c1ccc(NC(=S)NC(=O)c2ccc(Cl)cc2Cl)c(C)c1)C(F)(F)F` (stereo not drawn)?
Measles CPE: inactive; HSV augment: inactive; Arbovirus inh: inactive; KCC2 mod: 5.45; KCC2 secondary: inactive; KCC2 bumet counter: 0.0291; KCC2 secondary2: inactive; HEK counter1: 0.0138; KCC2 retest ouab: 0.0292; HEK counter2: 0.0157

Results for O=C(CN1CC=C(c2ccccc2)CC1)Nc1cc(Cl)ccc1Cl ?
Measles CPE: inactive; HSV augment: inactive; Arbovirus inh: inactive; ROMK mod: inactive; KCC2 mod: inactive

Results for COc1cc2c(cc1OC)[C@@H]1C(=O)c3ccc4c(c3O[C@@H]1CO2)C[C@H](C(C)C)O4 ?
HSV augment: inactive; KCC2 mod: inactive; ROMK hit retest: 0.0639

What do the screens show for `CCC(=NCCN1CCCCC1)c1c(O)n(C)c(=O)n(C)c1=O`?
Measles CPE: inactive; HSV augment: inactive; Arbovirus inh: inactive; ROMK mod: inactive; KCC2 mod: inactive

How did CC(C)NC(C)C(=O)C12CC3CC(CC(C3)C1)C2 (stereo not drawn) do in these assays?
Measles CPE: inactive; HSV augment: inactive; Arbovirus inh: inactive; ROMK mod: 1.58; KCC2 mod: inactive; ROMK hit retest: inconclusive

What do the screens show for `CCN(CC)c1ccc(N=Cc2c(O)n(-c3ccccc3)c(=O)[nH]c2=O)cc1`?
HSV augment: inactive; ROMK mod: inactive; KCC2 mod: inactive

How did NP(=O)(OCC(F)(F)F)Oc1cccc2ccccc12 (stereo not drawn) do in these assays?
Measles CPE: inactive; HSV augment: inactive; Arbovirus inh: inactive; ROMK mod: inactive; KCC2 mod: inactive

What do the screens show for `CCn1c(O)c(C=Nc2ccc(N3CCOCC3)c(Br)c2)c(=O)n(CC)c1=S`?
Measles CPE: inactive; Arbovirus inh: inactive; ROMK mod: -5.3; KCC2 mod: inactive; ROMK hit retest: inactive

Results for CCn1c(O)c(/C=N/N2CCOCC2)c(=O)n(CC)c1=S ?
Measles CPE: inactive; HSV augment: inactive; Arbovirus inh: inactive; KCC2 mod: inactive

Results for CCCC(C)n1[nH]c(=O)c2c1NC(=O)CSC2c1ccc(OC)cc1 (stereo not drawn) ?
Measles CPE: inactive; HSV augment: inactive; Arbovirus inh: inactive; ROMK mod: 2.3; KCC2 mod: inactive; ROMK hit retest: inconclusive

Results for CCCC12CN3CCN(CC(C3)/C1=N\NC(=O)c1ccncc1)C2 ?
HSV augment: inactive; Arbovirus inh: inactive; ROMK mod: inactive; KCC2 mod: inactive

How did CCn1c(O)c(C=Nc2ccc(N3CCOCC3)cc2)c(=O)n(CC)c1=S do in these assays?
Measles CPE: 35.1; HSV augment: inactive; Arbovirus inh: inactive; ROMK mod: -6.62; KCC2 mod: inactive; ROMK hit retest: 0.0446

How did CCN(CC)c1ccc(/C=C2\C(=O)NC(=S)N(C)C2=O)o1 do in these assays?
ROMK mod: -6.35; KCC2 mod: inactive; ROMK hit retest: 0.0283

How did CCCCCCOc1ccc(CN2CCN(CC)CC2)cc1 do in these assays?
Measles CPE: inactive; HSV augment: inactive; Arbovirus inh: inactive; ROMK mod: -3.95; KCC2 mod: inactive; ROMK hit retest: 0.0597

What do the screens show for `O=c1[nH]c(=S)[nH]c(O)c1N=Nc1ccc(SC(F)F)cc1`?
HSV augment: inactive; KCC2 mod: 41.9; KCC2 secondary: inactive; KCC2 bumet counter: 0.0718; KCC2 secondary2: inconclusive; HEK counter1: 0.0408; KCC2 retest ouab: 0.0874; HEK counter2: 0.0122

Results for COc1ccc(CCNCc2ccc(SC)cc2)cc1 ?
Measles CPE: inactive; HSV augment: inactive; Arbovirus inh: inactive; KCC2 mod: inactive; ROMK hit retest: 0.062

Results for C=Cn1ccnc1P(O)(=S)c1nc(C)c(CCOC(C)=O)s1 (stereo not drawn) ?
HSV augment: inactive; Arbovirus inh: inactive; ROMK mod: inactive; KCC2 mod: inactive
